AMA1 RON2 block = qHTS for Inhibitors of AMA1-RON; Towards Development of Antimalarial Drug Lead: Primary Screen | AlphaScreen AMA1-biotinylated RON2 peptide binding | Potency, µM (top dose mostly 58.2 µM), for inactives: top-dose activity change, negative = inhibition, actives largely listed as inhibitors | 0.2% of 360,000 active | AID 720542, 2013;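 also: 0% = vehicle wells and -100% = peptide control; nearly all actives have a fitted effect of over 45% in size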
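AMA1 (3D7) with his tag at 25 nM final met compounds first, then biotinylated RON2 peptide at 25 nM; detection used donor plus acceptor beads, 10 µg/mL apiece, read by AlphaScreen after 30 min at room temperature.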
Vaccinia Venus = qHTS for Stage-Specific Inhibitors of Vaccinia Orthopoxvirus: Venus Reporter Primary qHTS. Vaccinia virus Venus reporter expression, fluorescence. Potency, µM (doses to about 36.5 µM), for the others: top-dose activity change, negative = inhibition, usual class: inhibitors. 0.46% of 330,000 active; calls by dose curve; tested in A549 cells; also: nearly all actives have a fitted effect of over 30% in size
Pf growth 96h = Primary qHTS for delayed death inhibitors of the malarial parasite plastid, 96 hour incubation. Potency, µM (highest dose often 28.7 µM), inactives show top-dose activity change, negative = inhibition, usual class: inhibitors. 6.9% of 320,000 active. P. falciparum luciferase reporter growth, 96 h
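P. falciparum expressing integrated firefly luciferase grown in erythrocytes (2% hematocrit, 0.05% parasitemia final) with compounds for 96 hours at 37 C, 5% CO2. Growth inhibition read as loss of luminescence after adding luciferase detection reagent.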
Pf growth 48h = Primary qHTS for delayed death inhibitors of the malarial parasite plastid, 48 hour incubation; Potency, µM (highest dose often 28.7 µM), inactives show top-dose activity change, negative = inhibition, actives largely listed as inhibitors; AID 504832, 2011; 5.9% of 310,000 active; P. falciparum luciferase growth in erythrocytes, 48 h
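Parasite viability was followed by luminescence of a genomically integrated firefly luciferase. Cultures held 0.1% parasitemia at 2% hematocrit (final), incubated under 5% CO2 at 37 C.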
Vaccinia mCherry = qHTS for Stage-Specific Inhibitors of Vaccinia Orthopoxvirus: mCherry Reporter Primary qHTS; Vaccinia virus mCherry reporter infection, fluorescence; Potency, µM (highest dose often 36.5 µM), for the others: at the top dose activity change, negative = inhibition, hits mostly inhibitors; 0.63% of 310,000 active; AID 720579, 2013; calls by dose curve; tested in A549 cells; also: nearly all actives have a fitted effect of over 35% in size
The depositor's hits bear a star; i = inactive; ? = inconclusive; nt = not tested or not shown; [ ] = remark or other dose. Sampled rows, rich in hits. Any-hit rate of the full collection: about 8.7%. Unless noted, calls follow the shape of the dose curve; as a rule, active = well fitted curve in the direction sought with a large enough effect; inconclusive = small, poorly fitted or top-dose-only effect, or another doubt; inactive = no such curve, though single readings can be large; an effect the other way counts as inactive or inconclusive. Unless noted, % is scaled to controls: 0 for no effect and ±100 for the full control effect; potency is read from the fitted curve at half-maximal effect.

SMILES	AMA1 RON2 block	Vaccinia Venus	Pf growth 96h	Pf growth 48h	Vaccinia mCherry
COc1ccc(NC(=O)c2cc(-c3ccccc3)nc3c2c(C)nn3-c2ccccc2)c(OC)c1	-2%	-13%	?	?	i
OC1(c2cccs2)CN(c2ccc(Cl)cc2)C2=[N+]1CCCC2 (stereo not given)	-11%	1%	?	?	9%
COc1ccccc1/C=C/c1cncc(/C=C/c2ccccc2OC)c1	nt	-22%	nt	nt	?
O=C1CC(Cc2ccccc2)C(=O)N1Cc1ccco1 (stereo not given)	8%	-7%	12µM*	?	-15%
Cc1cc(C)cc(NC(=O)C(c2ccccc2)N2CCN(CC(=O)NC3CC3)CC2)c1 (stereo not given)	1%[11.6 µM]	-14%	9.3µM*	5.2µM*	-20%
CCCCCSc1nc(N2CCOCC2)c2c(c1C#N)CC(C)(C)OC2	-6%	-9%	?	9.3µM*	i
CCN1C(=O)/C(=C/c2cccs2)N(C)C1=S	-19%	-8%	1.7µM*	nt	-13%
O=C(Cc1ccc(Cl)cc1)Nc1nnc2n1CCS2	nt	-8%	nt	nt	-7%
CCOc1ccc(OCCOCCN2CCc3ccccc3C2)cc1	-24%	nt	63%	31%	nt
NC1=NC[C@@H](Cc2ccc(O)cc2)N1CCc1cc(C(F)(F)F)cc(C(F)(F)F)c1	14%	-20%	3.3µM*	5.9µM*	0%
COC(=O)c1ccc(Cl)cc1NC(=O)N(C)CCc1c(C)nn(C)c1C	nt	-8%	nt	nt	-11%
CCc1ccccc1NC(=O)CN1C(=O)CCn2nc(-c3cccn3C)cc21	nt	-7%	nt	nt	-14%
Cc1ccc(Nc2cc(C)nn2-c2nc(C)cc(=O)[nH]2)cc1	52%	?	-7%	?	2.2µM*
O=C(NCc1ccccc1)c1nn(-c2ccccc2)nc1CO	nt	-18%	nt	nt	-13%
CN(C(=O)COC(=O)CCC(=O)c1ccc(Cl)cc1)c1c(N)n(Cc2ccccc2)c(=O)[nH]c1=O	?	-7%	2.1µM*	20%	i
CC1(C(=O)N/N=C/c2ccc3c(c2)OCO3)CC1(Br)Br (stereo not given)	4%	nt	5.2µM*	11%	nt
CCOc1ccccc1CNC(=O)c1cnc2sc(N3CCOCC3)nn2c1=O	nt	-17%	nt	nt	-17%
COc1ccccc1NS(=O)(=O)c1ccc2oc(SCc3ccc(C#N)cc3)nc2c1	-2%	?	9.3µM*	-24%	?
CCOC(=O)c1cc(CC)sc1NC(=O)COc1ccccc1C	nt	-7%	nt	nt	-10%
CSc1ccc(C2C(C#N)=C(N)N(c3ccccc3)C3=C2C(=O)CCC3)cc1 (stereo not given)	13%	-12%	0%	13µM*	nt
CCOC(=O)c1ccc(NC(=O)c2c(NCc3cc(OC)c(OC)cc3OC)sc3c2CCCC3)cc1	nt	-6%	nt	nt	-6%
Cc1ccc2[nH]c(=O)c(CN(Cc3ccco3)Cc3nnnn3Cc3ccco3)cc2c1	nt	-6%	nt	nt	21%
CC(/C=N/NC(=O)c1nnn(-c2nonc2N)c1CN(C)C)=C\c1ccco1	73%	-12%	-2%	?	-16%
CCS(=O)(=O)Nc1cccc(C2=NN(S(=O)(=O)c3ccc(F)cc3)C(c3cccs3)C2)c1 (stereo not given)	0%	-23%	8.3µM*	?	-5%
Cc1ccc(NC(=S)N=Nc2c(O)[nH]c3ccccc23)cc1	69%	-16%	1.9µM*	5.2µM*	-29%
SMILES	AMA1 RON2 block	Vaccinia Venus	Pf growth 96h	Pf growth 48h	Vaccinia mCherry
COc1cc(C2CC(=O)c3c([nH]c(C(=O)OC4CCCCC4)c3C)C2)cc(OC)c1OC (stereo not given)	nt	?	nt	nt	-17%
COc1ccc(CSc2nc3ccccc3c(=O)n2CCCN2CCOCC2)cc1F	-18%	-10%	8.3µM*	?	i
O=C(O)c1ccccc1-c1c2cc(Br)c(=O)c(Br)c-2oc2c(Br)c(O)c(Br)cc12	nt	nt	?	-11%	nt
CN(CC(=O)O)c1ccc(S(=O)(=O)N2CCOCC2)cc1[N+](=O)[O-]	13%	-8%	95%	2.6µM*	-6%
C=CCNC(=O)C1CC(=O)N(c2ccc(OCc3ccc(F)cc3)cc2)C1 (stereo not given)	-5%	nt	12µM*	156%	nt
CC(C)N(Cc1nc2ccccc2c(=O)[nH]1)C(=O)c1ccc(NC(=O)CSc2nnnn2C)cc1	-6%	nt	13µM*	?	nt
CCc1ccc(C(CNC(=O)c2ccc3c(=O)n(-c4ccccc4F)c(=S)[nH]c3c2)N(C)C)cc1 (stereo not given)	19%	?	?	13µM*	?
COc1ccc(NC(=O)Cn2nnc(C(=O)NCc3ccccc3Cl)c2N)cc1Cl	nt	-10%	nt	nt	i
Nc1c(S(=O)(=O)c2cccs2)c2nc3ccccc3nc2n1Cc1cccs1	-1%	-15%	8.3µM*	?	nt
O=C(C[n+]1c2ccccc2cc2ccccc21)c1ccc(F)cc1	nt	3%	nt	nt	29%
Cc1cc2c(cc1S(=O)(=O)Nc1ccc(C(C)C)cc1)OCCN2C	nt	-24%	12µM*	?	-20%
NNC(=O)c1nn(-c2ccc(Cl)cc2)cc1O	73%	-2%	?	9.3µM*	?
NC(=O)c1cc(S(=O)(=O)Nc2ccc(OC(F)(F)F)cc2)cs1	-9%	nt	?	13µM*	nt
CCc1cccc(-n2c(=O)c3cccnc3n2CC(=O)Nc2ccccc2C(=O)OC)c1	nt	-3%[7.34 µM]	nt	nt	-8%[7.34 µM]
CC1Cn2c(C(=O)NCc3ccccc3Cl)cc3cccc(c32)S1 (stereo not given)	nt	-13%	nt	nt	-20%
Cc1ccccc1NC(=O)CS(=O)(=O)c1cccc2nsnc12	nt	-2%	nt	nt	1%
COc1ccc(CNC(=O)c2cc3c(=O)n(Cc4cccnc4)ccc3nc2C)cc1	nt	-8%	nt	nt	-5%
O=C(N/C(=C/c1cccs1)C(=O)N1CCOCC1)c1cccs1	16%	3%	9.3µM*	-2%	i
Cc1ccc(-c2nc3ccccc3[nH]2)cc1NC(=O)c1ccco1	2%	-9%	?	17%	-7%
Fc1ccc(-c2nc3ccccn3c2NCc2ccc3c(c2)OCO3)cc1	?	-10%	-1%	8.3µM*	-19%
CC(C)(C)C(=O)Nc1ccc(C(=O)N/N=C/c2ccccc2OC(=O)c2ccccc2)cc1	0%	?	4.1µM*	?	nt
Nc1cc(=O)nc(SCC(=O)Nc2ccc(F)cc2)n1-c1ccc(Cl)cc1	nt	-8%	nt	nt	2%

High-throughput results from PubChem BioAssay.
